Source: PubChem BioAssay (NCI)
Compounds without any hit were thinned out: in the full panel of roughly 79,000, 15% have a hit. Activity calls are given as the source filed them. Rule as the data show it: active = growth inhibition above about 70%; inactive = the rest.

Legend:
[1] = NCI Yeast Anticancer Drug Screen. Data for the rad50 strain (AID 155);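 also: 0% = growth of vehicle-only cultures of the same strain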; details: S. cerevisiae rad50 strain growth inhibition, stronger effect = higher value
Method in brief: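 Yeast carrying a defined DNA repair defect were exposed to test compounds, and growth was compared with vehicle-treated controls to give percent inhibition.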

[2] = NCI Yeast Anticancer Drug Screen. Data for the mec2-1 strain (AID 157); details: S. cerevisiae mec2-1 strain, stronger effect = higher value
Method in brief: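 Test agents were screened against the mec2-1 yeast strain, with defined DNA repair or cell cycle alteration. Growth was scored as inhibition against vehicle-only controls.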

[3] = NCI Yeast Anticancer Drug Screen. Data for the sgs1 mgt1 strain (AID 161);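 also: 0% = growth of cultures given vehicle only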; details: S. cerevisiae sgs1 mgt1 strain, stronger effect = higher value
Method in brief: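 Test agents were incubated with a DNA-repair-mutant yeast strain. Growth was then read and compared against vehicle-treated controls.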

[4] = NCI Yeast Anticancer Drug Screen. Data for the cln2 rad14 strain (AID 165);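 also: 0% = growth equal to vehicle treated cultures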; details: S. cerevisiae cln2 rad14 strain, stronger effect = higher value
Method in brief: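 Growth of compound-exposed yeast (cln2 rad14 genotype) measured and expressed as inhibition relative to vehicle.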

[5] = NCI Yeast Anticancer Drug Screen. Data for the bub3 strain (AID 167); details: S. cerevisiae bub3 mutant strain, stronger effect = higher value
Method in brief: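 Compounds were applied to a genetically altered yeast strain carrying a cell-cycle control defect. Growth inhibition was scored against vehicle-treated controls.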

[6] = NCI Yeast Anticancer Drug Screen. Data for the mlh1 rad18 strain (AID 175); details: S. cerevisiae mlh1 rad18 strain growth inhibition, stronger effect = higher value
Method in brief: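 In this whole-cell yeast screen, a strain with altered DNA damage repair is challenged with compound, and its growth is measured against matched vehicle-treated controls.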

[7] = at 5.0 µM (retest, dose inferred, filed as 0.5)
[8] = at 50.0 µM (retest, dose inferred, filed as 5.0)

Measured: growth inhibition

CCCCCCCCCCOC(=O)c1cccnc1
active: [1]; [8] 86% | [3]; [8] 74% | [5]; [8] 91% | [5]; at 50.0 µM 78.2% | [6]; [8] 87% | [6]; at 50.0 µM 80.5%
inactive: [1]; [7] 5% | [1]; at 50.0 µM -5.45% | [2]; [7] 0% | [2]; [8] 52% | [2]; at 50.0 µM 39.3% | [3]; [7] 7% | [3]; at 50.0 µM 30.6% | [4]; [7] 3% | [4]; [8] 34% | [4]; at 50.0 µM -1.4% | [5]; [7] 8% | [6]; [7] 9%

O=C(Cc1csc2[n+]1C(=O)/C(=C/c1cccc([N+](=O)[O-])c1)S2)Nc1ccccc1
inactive: [1]; [7] -5% | [1]; [8] -3% | [1]; at 50.0 µM 41.3% | [2]; [7] -16% | [2]; [8] -5% | [2]; at 50.0 µM 44.2% | [3]; [7] -8% | [3]; [8] 11% | [3]; at 50.0 µM 24% | [4]; [7] -24% | [4]; [8] -17% | [4]; at 50.0 µM 37.5% | [5]; [7] -5% | [5]; [8] 17% | [5]; at 50.0 µM 10.8% | [6]; [7] -3% | [6]; [8] -9% | [6]; at 50.0 µM 33.9%

O=C(/C=N/O)c1c(-c2ccccc2)[nH]c(-c2ccccc2)c1-c1ccccc1
active: [1]; [8] 75% | [1]; at 50.0 µM 94.2% | [2]; [8] 77% | [2]; at 50.0 µM 77.8% | [3]; [8] 90% | [3]; at 50.0 µM 96.3% | [4]; at 50.0 µM 91% | [5]; at 50.0 µM 85.7% | [6]; [8] 93% | [6]; at 50.0 µM 96%
inactive: [1]; [7] 4% | [2]; [7] 5% | [3]; [7] 7% | [4]; [7] 1% | [4]; [8] 33% | [5]; [7] 11% | [5]; [8] 13% | [6]; [7] 31%

Cc1cc2nc3ccc(N)cc3oc-2cc1=[N+](C)C
inactive: [1]; [7] 6% | [2]; [7] 14% | [3]; [7] -9% | [4]; [7] -12% | [5]; [7] -8% | [6]; [7] 7% | [6]; at 50.0 µM 3.8%
active: [1]; [8] 95% | [1]; at 50.0 µM 95.6% | [2]; [8] 96% | [2]; at 50.0 µM 92.8% | [3]; [8] 91% | [3]; at 50.0 µM 74% | [4]; [8] 93% | [4]; at 50.0 µM 81.5% | [5]; [8] 94% | [5]; at 50.0 µM 78.2% | [6]; [8] 92%

Cc1c2cc[n+](C)cc2c(C)c2c1[nH]c1ccc(Cl)cc12
inactive: [1]; [7] 43% | [2]; [7] 28% | [3]; [7] 48% | [4]; [7] 35% | [5]; [7] 42% | [6]; [7] 51%
active: [1]; [8] 97% | [1]; at 50.0 µM 90.2% | [2]; [8] 99% | [2]; at 50.0 µM 92.4% | [3]; [8] 99% | [3]; at 50.0 µM 93% | [4]; [8] 98% | [4]; at 50.0 µM 92.1% | [5]; [8] 99% | [5]; at 50.0 µM 91.6% | [6]; [8] 99% | [6]; at 50.0 µM 91%
